# Rows were chosen to be rich in hits. Some 10% of all compounds tested hit in one or more screens of this group.
# HEK cytotox = Cytotoxic Profiling in HEK 293 Cell Line of Diverse Libraries Using Quantitative High-Throughput Screening; 94,000 tested, 6.6% active; AID 1345083, 2018; HEK 293 viability, ATP luminescence (CellTiter-Glo), 48-72 h; Potency, µM (titrated, usually from 115 µM), actives largely listed as inhibitors; also: nearly all actives have a fitted effect of over 60% in size
#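 qHTS cytotoxicity; HEK 293, 250 cells/well; compound pinned; 48 or 72 hr, 37 degree Celsius, 5% CO2, 95% humidity; CellTiter-Glo, 10 min RT; luminescence (ATP).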
# 3T3 cytotox = Cytotoxic Profiling in NIH 3T3 Cell Line of Diverse Libraries Using Quantitative High-Throughput Screening | NIH 3T3 viability, CellTiter-Glo ATP luminescence, 48-72 h | Potency, µM (highest dose often 96.7 µM), most hits filed as inhibitors | 94,000 tested, 4.3% active | AID 1345082, 2018; also: nearly all actives have a fitted effect of over 55% in size
#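 Cells were seeded at 400 per well, treated with pin-transferred compound, and kept 48 or 72 hr at 37 °C before CellTiter-Glo addition and luminescence imaging of cellular ATP.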
# Luciferase inh = Firefly luciferase inhibition profiling of diverse chemical library using quantitative high-throughput screening | Luciferin 4-monooxygenase (Photinus pyralis), P08659 | purified P. pyralis luciferase, luminescence, biochemical | Potency, µM (titrated, usually from 115 µM), hits mostly inhibitors | 76,000 tested, 2.5% active | AID 1347043, 2019; also: nearly all actives have a fitted effect of over 65% in size
#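 Purified P. pyralis luciferase (10nM final) in 50mM Tris acetate pH 7.5, 10mM Mg acetate, 0.01% Tween-20, 0.05% BSA with 10uM D-luciferin and 10uM ATP. Compounds titrated qHTS. Luminescence imaged on CCD.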
# GPT2 inh = Primary qHTS assay for inhibitors of Glutamate pyruvate transaminase 2 (GPT2); Alanine aminotransferase 2 (Homo sapiens), Q8TD30; Recombinant GPT2, coupled pyruvate oxidase/HRP Amplex Red fluorescence; Potency, µM (titrated, usually from 57.7 µM), actives largely listed as inhibitors; 100,000 tested, 0.25% active; AID 1671188, 2021; also: nearly all actives have a fitted effect of over 60% in size
#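 Fluorescence read-out: pyruvate from GPT2 turnover coupled to pyruvate oxidase, HRP and Amplex Red (0.2mM ThPP, 0.2U/mL PO and HRP, 50uM Amplex final). Substrates 250uM a-KG, 2mM L-alanine; enzyme 10ng/uL; 30 min RT.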
# NPR1 antag = Natriuretic polypeptide receptor (hNpr1) antagonism - Primary qHTS | HEK293 hNpr1 GloSensor cGMP, ANP-stimulated luminescence | AID 1347048, 2019 | 76,000 tested, 1.6% active | Potency, µM (highest dose often 46.3 µM), actives largely listed as inhibitors | Atrial natriuretic peptide receptor 1 (Homo sapiens), P16066; calls by dose curve; also: nearly all actives have a fitted effect of over 60% in size
# Target sequence (P16066 whole entry, looked up): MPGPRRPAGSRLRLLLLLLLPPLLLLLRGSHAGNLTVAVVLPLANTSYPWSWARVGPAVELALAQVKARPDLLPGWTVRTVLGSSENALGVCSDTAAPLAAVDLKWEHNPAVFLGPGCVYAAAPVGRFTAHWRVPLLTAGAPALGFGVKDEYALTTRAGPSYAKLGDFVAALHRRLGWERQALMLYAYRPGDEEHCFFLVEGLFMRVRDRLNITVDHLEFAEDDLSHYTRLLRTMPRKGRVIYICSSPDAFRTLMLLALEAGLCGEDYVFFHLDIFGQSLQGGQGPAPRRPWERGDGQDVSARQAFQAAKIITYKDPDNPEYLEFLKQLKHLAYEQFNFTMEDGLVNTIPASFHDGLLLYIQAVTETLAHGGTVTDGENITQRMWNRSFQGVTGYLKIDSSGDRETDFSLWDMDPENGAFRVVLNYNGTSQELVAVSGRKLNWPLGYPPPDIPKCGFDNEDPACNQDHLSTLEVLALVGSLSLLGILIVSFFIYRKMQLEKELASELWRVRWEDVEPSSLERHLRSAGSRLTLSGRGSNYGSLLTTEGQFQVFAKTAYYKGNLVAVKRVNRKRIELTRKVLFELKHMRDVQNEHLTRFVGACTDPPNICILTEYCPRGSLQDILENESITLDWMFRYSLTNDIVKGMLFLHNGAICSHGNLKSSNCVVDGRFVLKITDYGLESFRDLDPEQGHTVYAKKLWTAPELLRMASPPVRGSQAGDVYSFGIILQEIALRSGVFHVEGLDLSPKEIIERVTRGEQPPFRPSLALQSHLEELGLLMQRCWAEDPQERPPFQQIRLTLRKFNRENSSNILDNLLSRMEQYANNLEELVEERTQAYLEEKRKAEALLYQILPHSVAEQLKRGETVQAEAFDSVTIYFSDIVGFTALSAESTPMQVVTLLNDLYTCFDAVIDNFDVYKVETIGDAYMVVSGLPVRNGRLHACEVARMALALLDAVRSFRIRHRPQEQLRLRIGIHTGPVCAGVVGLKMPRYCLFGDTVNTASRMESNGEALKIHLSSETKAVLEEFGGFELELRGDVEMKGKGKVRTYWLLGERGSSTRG
#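 Compound pre-incubated 30 min at room temperature on GloSensor-loaded HEK293 cells stably carrying hNpr1 and the pGS-40F cGMP biosensor. Stimulation uses hNppA at 0.1 nM final; luminescence is taken at baseline and 20 min post-agonist.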
# Hits are given with their value; i = inactive; ? = inconclusive; nt = no result shown; ! = a repeat was not active; [ ] = dose if it differs, or a comment. Unless noted, calls follow the shape of the dose curve; as a rule, active = well fitted curve in the direction sought with a large enough effect; inconclusive = small, poorly fitted or top-dose-only effect, or another doubt; inactive = no such curve, though single readings can be large; an effect the other way counts as inactive or inconclusive.
SMILES,HEK cytotox,3T3 cytotox,Luciferase inh,GPT2 inh,NPR1 antag
Cc1ccc(NC(=O)N2CCC(Oc3ncccc3C(=O)N3CCOCC3)C2)c(C)c1 (centres undefined),i,i,i,i,i
CCc1ccccc1NC(=O)Nc1cccc(-c2ccc(N3CCOCC3)nn2)c1,?,?,1µM,i,i
COc1cccc(CN2C[C@]34C=C[C@H](O3)C(C(=O)N3CCCCC3)C4C2=O)c1 (some centres undefined),i,i,i,i[11.5 µM],i
COc1ccccc1CNC(=O)C1CC(=O)N(c2n[nH]c3cccc(F)c23)C1 (centres undefined),i,i,i,i,i
CC(C(=O)N1CCOCC1)N1C(=O)COc2ccc(C(=O)COc3ccc(Cl)cc3)cc21 (centres undefined),?,i,i,i,i
COc1ccc2cc(C3CN(C(=O)c4cc(C(C)=O)n[nH]4)CCO3)ccc2c1 (centres undefined),?,?,?,i,?
C#CCNC(=O)[C@@H]1Cc2cn(Cc3ccncc3)c3cccc(c23)[C@H](CC(C)C)N1,45µM,89µM,i,?,i
O=C(NC1CCN(Cc2cccc(-c3ccc(F)cc3F)c2)CC1)c1cccc(Cl)c1,22.4µM!,15.8µM,nt,nt,nt
O=C(Nc1ccccc1Cl)C1CCCN(Cc2cccc(-c3ccc(F)cc3F)c2)C1 (centres undefined),32µM,35µM,nt,i,nt
CC(=O)c1[nH]c(C)c(C(=O)N[C@H]2[C@H]3CCO[C@H]3[C@@H]2N2CCCC2)c1C,i,i,i,?,i
CC(C)(C)C(=O)N1CCC2(CC1)C(=O)N(CC(=O)Nc1cccc(Cl)c1)CN2c1ccccc1,35µM,32µM,i,i,i
COc1ccc(NC(=O)c2ccc3c(c2)N(C)C2CCCCCN2C3=O)c(OC)c1 (centres undefined),?,i,?,i,i
O=C1CO[C@H]2CN(Cc3ccccc3F)C[C@H]2N1c1ccccc1,79.4µM,?,i,i,i
O=c1[nH]c(C2CCCN(Cc3ccc(F)cc3)C2)nn1-c1ccc(Cl)cc1 (centres undefined),44.7µM,35.5µM,i,i,i
CCOC(=O)[C@@H]1[C@@H](OC)C(=O)N(C(C)C)C12CCN([S+](=O)([O-])c1ccc(NC(C)=O)cc1)CC2,i,?,nt,nt,nt
COC(=O)c1ccc(NC(=O)N2CCC(CCOc3ccc(F)cc3)C2)cc1 (centres undefined),?,i,i,i,?
COc1cccc(-c2cnc3[nH]cc(CC(=O)NCc4cccnc4)c3c2)c1,?,?,i,i,?
COc1ccccc1NC(=O)Cn1ccn2nc(-c3ccc(F)cc3)c(CO)c2c1=O,i,i,i,i,i
CN(c1cc(=O)c2ccnc(-c3cccc(C(F)(F)F)c3)c2o1)C1CCOCC1,i,13µM,i,i,i
O=C(Cc1cccc(Cl)c1)NC1CCN(Cc2cccc(-c3ccc(F)c(F)c3)c2)CC1,20µM,16µM,nt,i,nt
Cc1ccc(OCC(=O)N2CCCN(S(C)(=O)=O)c3ccccc32)cc1,i,22.4µM,i,i,i
O=C1Nc2ccccc2CC12CCN2Cc1ccccc1C(F)(F)F (centres undefined),79.4µM,?,i,i,i
Nc1ncnc2c1ncn2[C@@H]1O[C@H](COP(=O)(O)CP(=O)(O)OP(=O)(O)O)[C@@H](O)[C@H]1O,nt,nt,nt,i,nt
Fc1ccc2nc(CO[C@H]3CN(Cc4cnc5ccccc5c4)C[C@H]3F)[nH]c2c1,70.8µM,?,i,i,?
CCc1cccc2c(C(CC(=O)N3CCc4ccccc4C3)c3cccc4c3OCO4)c[nH]c12 (centres undefined),?,17.8µM,i,i,i
SMILES,HEK cytotox,3T3 cytotox,Luciferase inh,GPT2 inh,NPR1 antag
O=C(Cc1c[nH]c2ncc(-c3cccc(F)c3)cc12)NCc1cccnc1,71µM,?,i,i,?
COc1ccc(CNC(=O)N2CCC(c3noc(-c4cccnc4)n3)C2)cc1 (centres undefined),i,i,i,i,i
C[C@]1(CO)[C@H]2Cc3sc(NC(=O)c4ccc(F)cc4)nc3[C@@H](CC(=O)NC3CCCC3)[C@]2(C)CC[C@H]1O,?,45µM,i,?,i
O=C(Nc1cc(F)cc(F)c1)N1CCCC2(C1)Nc1cccnc1NC2=NC1CCCC1 (centres undefined),40µM,?,i,i,i
CCCCn1c(CN(C)Cc2cnn(-c3ccccc3C)c2)cnc1S(=O)(=O)CC,?,?,i,i,i
OCC1(Cc2ccccc2)CCCN(Cc2cnn(-c3cccc(Cl)c3)c2)C1 (centres undefined),79µM,79µM,i,i,i
Cc1ccccc1-n1nc(C)c(CCC(=O)N(C)C(C)C)c1Oc1ccccc1F,44.7µM,?,i,i,i
Cc1noc(C)c1-c1cc2cc(CN(C)C)oc2c(Nc2ccn(C)n2)n1,?,?,i,i,i
O=C(Cc1ccc(Cl)cc1)Nc1cccc(-c2nnc3n2CCCC3)c1,50µM,?,i,?,i
CCc1cccc(OCC(=O)c2ccc3c(c2)N(CC(=O)NCc2ccco2)C(=O)CO3)c1,?,i,i,i,i
COc1ccc(-n2c(=O)c(C(=O)Nc3ccc(F)cc3)nc3cccnc32)cc1,i,i,nt,i,nt
O=C(OCc1ccccc1)N1CCOCC12CCN(Cc1ccncc1)CC2,50µM,35µM,i,i,i
COc1ncccc1-c1nccc2c(=O)cc(N(C)c3ccccc3)oc12,?,35µM,i,i,i
CC1(c2ccccc2)N(Cc2ccccc2)C(=O)OC12CCN(Cc1ccc(O)cc1)CC2 (centres undefined),?,?,i,i,i
Cc1cccc(-n2nc(C)c(CCC(=O)N(C)C(C)C)c2Oc2ccc(F)cc2F)c1,?,39.8µM,i,i,?
O=C(c1ccc(C(F)(F)F)cc1)N1CCC2(CC1)C(=NC1CCCCC1)NC(=O)N2c1cc(F)cc(F)c1,i,?,nt,?,nt
CCCNC(=O)c1coc(COc2ccc3c(c2)C(c2ccc(F)cc2)N(C(=O)C(C)C)CC3)n1 (centres undefined),?,22µM,i,i,i
O=C1N(CC2CCOCC2)CCOC12CCN([S+](=O)([O-])c1cccs1)CC2,i,?,i,i,i
CC(C)CNC(=O)C1(CCO)CC12CCOCC2 (centres undefined),i,i,i,i,i
Cc1ccccc1Oc1ncccc1CNC(=O)c1ccc2c(c1)OCO2,i,?,i,i[11.5 µM],i
O=C1CCC2(CCN1)CCN(S(=O)(=O)c1ccccc1F)CC2,i,i,i,i,i
O=C(NC1CCCNC1)C1CCN(c2nc(-c3ccccc3)nc3c2CCC3)CC1 (centres undefined),?,45µM,i,i,i

# Screening results as filed in PubChem.
